Compound activity (PubChem)
An excerpt weighted towards active compounds, which were near 1.8% of everything screened.
Neddylation inh: cullin neddylation inhibition | calls only at 25 µM | 360,000 compounds, 0.58% hits | TR-FRET cullin neddylation, biochemical | AID 651699 | P61081+Q13564; in the data active means inhibition above about 36%
UHRF1 MBD2 ctr: blocks human UHRF1 binding to methylated DNA; Q96T88; UHRF1 binding to methylated oligo, TR-FRET; inhibition, % at 4.4 µM; 370,000 compounds, 0.75% hits; in the data active means inhibition above about 21%;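 further: UHRF1 SRA domain binding a hemimethylated CpG hairpin DNA probe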
UBC13 inh: inhibitors of human UBC13 polyubiquitin chain formation. AID 485273. 330,000 compounds, 0.47% hits. inhibition, % at 20 µM. TR-FRET; in the data active means inhibition above about 45%, passing the limit was not always enough
Target sequence (P61088 whole entry, looked up): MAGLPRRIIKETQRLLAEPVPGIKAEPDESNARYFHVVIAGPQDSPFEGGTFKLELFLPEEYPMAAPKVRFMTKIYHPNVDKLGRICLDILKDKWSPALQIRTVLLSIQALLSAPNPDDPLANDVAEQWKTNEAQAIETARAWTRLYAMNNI
MBD2 inh: blocks human MBD2 binding to methylated DNA; TR-FRET, MBD2 binding to methylated oligonucleotide; 370,000 compounds, 0.31% hits; Q9UBB5; inhibition, % at 4.4 µM; AID 686964; in the data active means inhibition above about 13%
Casp3 counter: inhibits human caspase-3 in UBC13 counter-screen; shares compounds with UBC13 inh; Recombinant caspase-3, Caspase-Glo 3/7 luminescence, 60 min; inhibition, % at 20 µM; 1,400 compounds, 4% hits; AID 488856;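 active means mean inhibition across replicates above about 26%, limit read from the data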
Target sequence (P42574 whole entry, looked up): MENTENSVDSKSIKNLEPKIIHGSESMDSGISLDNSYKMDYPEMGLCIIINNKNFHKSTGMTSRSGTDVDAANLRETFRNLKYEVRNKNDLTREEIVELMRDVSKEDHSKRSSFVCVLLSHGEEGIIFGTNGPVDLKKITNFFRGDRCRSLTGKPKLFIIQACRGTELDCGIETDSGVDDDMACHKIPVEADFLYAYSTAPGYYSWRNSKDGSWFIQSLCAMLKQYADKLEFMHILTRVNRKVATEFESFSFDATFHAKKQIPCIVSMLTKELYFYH
UBC13 confirm: confirmation of human UBC13 polyubiquitin inhibitors; shares compounds with UBC13 inh; UBC13 polyubiquitination, TR-FRET, biochemical; inhibition, % at 10 µM; 1,400 compounds, 68% hits; AID 488859; in the data active means inhibition above about 45%
Large screens that a line does not name were inactive (follow-up assays come after a bar, where shown).

CN(C)CCCNC(=O)c1ccc(-c2cc(O)c3ncccc3c2)cc1	UBC13 inh 112 | Casp3 counter inactive | UBC13 confirm 118
COc1cc2nc(N(CCCN(C)C)C(=O)c3ccc(S(=O)(=O)N4CCc5ccccc5C4)cc3)sc2cc1OC	UBC13 inh 71.0 | Casp3 counter inactive | UBC13 confirm 104.8
O=C(N/N=C/c1ccc(N2CCOCC2)cc1)c1ccc(O)cc1	none
Cc1ccc(-c2csc(/C(C#N)=C/Nc3ccc4c(c3)OCCO4)n2)cc1	none
O=C(NCCCN1CCOCC1)c1cc2c([nH]c3ccccc32)c(-c2cccc(Br)c2)n1	UBC13 inh 51 | Casp3 counter inactive | UBC13 confirm inactive
COc1ccc(S(N)(=O)=O)cc1C(=O)N1CCCC1	none
Cc1cc(N2CCOCC2)nc2ccccc12	none
Cc1sc2nc(Cc3ccccc3)[nH]c(=O)c2c1-c1ccccc1	none
Cc1ccc(OCCNC(=O)c2ccccc2O)cc1	none
COc1ccc(OCCCC(=O)Nc2ccc(S(=O)(=O)N3CCOCC3)cc2)cc1	UBC13 inh 57.6 | Casp3 counter inactive | UBC13 confirm 55.4
C#CCOCCOCCOCCNc1nc(N2CCN(C(=O)CCCCCCCCCCNC(=O)[C@H](CCCCN)n3cc(CCO)nn3)CC2)nc(N2CCN(C(=O)CCCCCCCCCCNC(=O)[C@H](CCCCN)n3cc(CCCC(=O)O)nn3)CC2)n1	UBC13 inh 117.0 | Casp3 counter inactive | UBC13 confirm 111.0
CCCOc1ccc(C(=O)NNC(=S)NC(C)=O)cc1	UBC13 inh 75 | Casp3 counter inactive | UBC13 confirm 95
COC(=O)c1cn(-c2ccccc2)nc1-c1ccc(OC)c(OC)c1	none
O=c1[nH]c2cc3c(cc2cc1CN(CCN1CCOCC1)C(=S)NCC1CCCO1)OCO3 (centres undefined)	none (not shown: Neddylation inh)
F[B-](F)(F)COCc1ccccc1Br	none (no result: UBC13 inh)
O=C(Nc1ccc(F)c(Cl)c1)C1CCN(c2ncnc3c2nc2n3CCCCC2)CC1	UBC13 inh 73.5 | Casp3 counter inactive | UBC13 confirm 75.4
CCOc1ccc2nc(N(CCCN(C)C)C(=O)c3ccc(S(=O)(=O)N4CCc5ccccc5C4)cc3)sc2c1	UBC13 inh 84.4 | Casp3 counter inactive | UBC13 confirm 115.1
CC(C)n1cnc2c(N(C)c3ccccc3)nc(N(CCN(C)C)Cc3ccccc3)nc21	UBC13 inh 57 | Casp3 counter inactive | UBC13 confirm inactive
COc1ccc(CCC(=O)Nc2ccc(C)c(S(=O)(=O)N(C)C)c2)cc1OC	none
COc1ccc(OCC(=O)NNC(=O)c2ccccn2)cc1	UBC13 inh 68.9 | Casp3 counter inactive | UBC13 confirm 95.5
CN(C)CCCNC(=O)c1ccc(-c2nc(-c3ccc(Cl)cc3)cs2)cc1	UBC13 inh 54 | Casp3 counter inactive | UBC13 confirm 68
CCCOc1ccc(NC(=O)Cc2ccc(S(=O)(=O)N3CCOCC3)s2)cc1OCCC	none
CC(=O)Nc1cc(-c2ccc(N3CCN(C)CC3)cc2)cn2c(-c3ccccc3)cnc12	none (no result: UBC13 inh)
Cc1nc(N)sc1C(=O)NN	UBC13 inh 49.4 | Casp3 counter inactive | UBC13 confirm inactive
CCCCc1oc2ccccc2c1C(=O)c1cc(I)c(OCCN(CC)CC)c(I)c1	UBC13 inh 68.2 | Casp3 counter inactive | UBC13 confirm 57.9
O=C(CCCn1c(=S)[nH]c2ccsc2c1=O)NCCc1ccccc1	UBC13 inh 55.6 | Casp3 counter inactive | UBC13 confirm inconclusive
CCN(CC)CCOc1ccc(/C(=C(/Cl)c2ccccc2)c2ccccc2)cc1	UBC13 inh 73 | Casp3 counter inactive | UBC13 confirm 56
COc1ccc(C[C@H]2CN3C(=NC[C@@H]3C(C)C)N2CCNC(=O)CCC2CCCCC2)cc1	UBC13 inh 53 | Casp3 counter inactive | UBC13 confirm inactive
COc1cccc(CC(NC(C)=O)C(=O)NC2CCN(c3c4c(nc5ncnn35)CCC4)CC2)c1 (centres undefined)	none (no result: UBC13 inh)
CN(C(=O)COC(=O)c1ccc(NS(=O)(=O)c2cccs2)cc1)C1CCCCC1	none
COc1ccc2nc(SCc3nc(N)nc(Nc4ccccc4)n3)[nH]c2c1	UBC13 inh 46.5 | Casp3 counter inactive | UBC13 confirm inactive
CC(C)(C)c1ccc(C(O)CCCN2CCC(C(O)(c3ccccc3)c3ccccc3)CC2)cc1 (centres undefined)	UBC13 inh 67 | Casp3 counter inactive | UBC13 confirm 56
c1ccc(N2CCN(c3nc4ccccc4n4nnnc34)CC2)cc1	none
COc1ccc2sc(-c3ccccc3OC)c(C#Cc3cncn3C)c2c1	UBC13 inh 51 | Casp3 counter inactive | UBC13 confirm inactive
COc1ccc(OC)c(CNCc2ccc3c(c2)OCO3)c1	none
COc1ccc(C(=O)Nn2c(SCC(=O)NCC3CCCO3)nc3ccccc3c2=O)cc1 (centres undefined)	UBC13 inh 58 | Casp3 counter 71 | UBC13 confirm 48
C=C(Cl)COc1ccc2c(CCCC)cc(=O)oc2c1	none
COC(=O)c1c(-c2ccccc2)csc1NC1=NS(=O)(=O)c2ccccc21	none
O=C(OCCN1CCN(c2ncc(C(F)(F)F)cc2Cl)CC1)c1ccc(Cl)cc1	none
CCN(Cc1ccccc1)S(=O)(=O)c1ccc(C(=O)N(CCCN(C)C)c2nc3c(F)cccc3s2)cc1	none
CC(C)COCC(CN(Cc1ccccc1)c1ccccc1)N1CCCC1 (centres undefined)	UBC13 inh 48.8 | Casp3 counter inactive | UBC13 confirm inactive
CCOC(=O)c1c(C(=O)OCC)c(C)n(CCc2ccccc2)c1C	none
O=C(CCCCCN1C(=O)c2cccc3cccc(c23)C1=O)NCCO	UBC13 inh 47 | Casp3 counter inactive | UBC13 confirm inactive
Cc1ccc(-c2csc(N3CCN(c4cc5c(cc4Cl)nc(C)n5CCN4CCCCC4)CC3)n2)cc1	UBC13 inh 46.0 | Casp3 counter inactive | UBC13 confirm inactive
C=CCN(CC=C)C(=O)Nc1cc(Cl)ccc1OC	none
